Results taken from PubChem BioAssay (NCI).
The panel holds about 83,000 compounds, 20% with a hit somewhere; the sample as a whole holds those more often.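 A percent growth of 40 corresponds to 60% growth inhibition; 0 means no net growth; -100 means all cells died. Active threshold: below 10.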 Active and inactive are the calls of the source.

Columns and labels:
Test in all cases: NCI-60 one-dose screen, 48 h (100 = growth as untreated, 0 = no growth, -100 = all killed)
Conditions in all cases: 10 µM unless noted
DU-145 prostate = test system: DU-145 prostate
K-562 leukemia = test system: K-562 leukemia
MALME-3M melanoma = test system: MALME-3M melanoma
MDA-MB-231 breast = test system: MDA-MB-231 breast
RXF 393 renal = test system: RXF 393 renal
SF-268 CNS = test system: SF-268 CNS
SF-295 CNS = test system: SF-295 CNS
SF-539 CNS = test system: SF-539 CNS
M14 melanoma = test system: M14 melanoma

Measured: growth

COc1cc(-c2nc(C(=O)Nc3ccc(C)cc3)nn2-c2ccc(F)c(F)c2)cc(OC)c1OC
inactive: DU-145 prostate 100% | K-562 leukemia 101% | MALME-3M melanoma 89% | MDA-MB-231 breast 96.1% | RXF 393 renal 116% | SF-268 CNS 89.2% | SF-295 CNS 94% | SF-539 CNS 107% | M14 melanoma 94.6%

COC(=O)C1CCc2sc3ncnc(Nc4cn[nH]c4C(=O)Nc4ccc(CN5CCN(C)CC5)cc4)c3c21 (stereo not given)
inactive: SF-295 CNS 26.4%
active: DU-145 prostate -44.6% | K-562 leukemia -24% | MALME-3M melanoma -72.3% | MDA-MB-231 breast -0.275% | RXF 393 renal -78.9% | SF-268 CNS -1.56% | SF-539 CNS -77.3% | M14 melanoma -0.905%

Cc1cc(N2CCOCC2)nc(N(CCNc2ccnc3cc(Cl)ccc23)Cc2cccs2)n1
inactive: DU-145 prostate 42% | SF-268 CNS 43.8%
active: K-562 leukemia 2.63% | MALME-3M melanoma -18.4% | MDA-MB-231 breast -0.994% | RXF 393 renal -46.5% | SF-295 CNS -54% | SF-539 CNS -65.7% | M14 melanoma 3%

N#Cc1cc2[nH]c3ccc(OC(F)(F)F)cc3c2oc1=O
inactive: DU-145 prostate 99.4% | K-562 leukemia 28.8% | MALME-3M melanoma 79.6% | MDA-MB-231 breast 84.6% | RXF 393 renal 76.8% | SF-268 CNS 75.5% | SF-295 CNS 80.3% | SF-539 CNS 90% | M14 melanoma 68.4%

CCN1CCN(c2nc(C)cc(N(CCNc3ccnc4cc(Cl)ccc34)Cc3ccc4c(c3)OCO4)n2)CC1
active: K-562 leukemia -54.9% | MALME-3M melanoma -82.2% | MDA-MB-231 breast -0.846% | RXF 393 renal -54.6% | SF-295 CNS -62.9% | SF-539 CNS -90.7% | M14 melanoma -80.2%
inactive: DU-145 prostate 40.2% | SF-268 CNS 30.7%

CCN1CCN(c2cc(C)nc(N(CCCNc3ccnc4cc(Cl)ccc34)Cc3cccs3)n2)CC1
inactive: DU-145 prostate 26.4%
active: K-562 leukemia -14.2% | MALME-3M melanoma -85.7% | MDA-MB-231 breast -20% | RXF 393 renal -53.8% | SF-268 CNS 7.31% | SF-295 CNS -69.4% | SF-539 CNS -89.8% | M14 melanoma -84%

Cc1cc2c(-c3nc4ccccn4c3N)c(O)c(O)cc2c(O)c1-c1c(C)cc2c(-c3nc4ccccn4c3N)c(O)c(O)cc2c1O
active: MALME-3M melanoma -0.749% | SF-295 CNS 2.67%
inactive: DU-145 prostate 26% | K-562 leukemia 14.6% | MDA-MB-231 breast 13.6% | RXF 393 renal 25.3% | SF-268 CNS 20.4% | SF-539 CNS 14.9% | M14 melanoma 25.1%

Cc1ccc(-c2cc3c(SCC(=O)Nc4cc(C(F)(F)F)ccc4Cl)nccn3n2)cc1
active: K-562 leukemia -10.4% | MALME-3M melanoma -69.5%
inactive: DU-145 prostate 25.6% | MDA-MB-231 breast 13.4% | RXF 393 renal 13.5% | SF-268 CNS 56.5% | SF-295 CNS 38.1% | SF-539 CNS 53.9% | M14 melanoma 50.6%

COc1cc(-c2cc(-c3ccc(Nc4ccnc5cc(Cl)ccc45)cc3)nc(N3CCOCC3)n2)cc(OC)c1OC
inactive: SF-268 CNS 11.2% | SF-539 CNS 32.9%
active: DU-145 prostate 4.95% | K-562 leukemia 7.37% | MALME-3M melanoma -22.4% | MDA-MB-231 breast -15.4% | RXF 393 renal -8.41% | SF-295 CNS 6.95% | M14 melanoma -22.2%

Clc1ccc(/C=C/c2cc(N3CCOCC3)c3cc(Cl)c(Cl)cc3n2)cc1
inactive: DU-145 prostate 60.2% | K-562 leukemia 86.3% | MALME-3M melanoma 56% | MDA-MB-231 breast 59.3% | RXF 393 renal 81.1% | SF-268 CNS 58% | SF-295 CNS 95.9% | SF-539 CNS 62.3% | M14 melanoma 98.5%

Cc1cc2c(-c3nc4ccccn4c3NC34CC5CC(CC(C5)C3)C4)c(O)c(O)cc2c(O)c1-c1c(C)cc2c(-c3nc4ccccn4c3NC34CC5CC(CC(C5)C3)C4)c(O)c(O)cc2c1O
inactive: DU-145 prostate 19.2% | MDA-MB-231 breast 21.9% | RXF 393 renal 12.2% | SF-268 CNS 17%
active: K-562 leukemia 7.38% | MALME-3M melanoma 7.47% | SF-295 CNS 1.49% | SF-539 CNS -1.69% | M14 melanoma -0.979%

COC(=O)CCCNc1c(-c2c(O)c(O)cc3c(O)c(-c4c(C)cc5c(-c6nc7ccccn7c6NCCCC(=O)OC)c(O)c(O)cc5c4O)c(C)cc23)nc2ccccn12
active: SF-539 CNS 2.01%
inactive: DU-145 prostate 29.6% | K-562 leukemia 11% | MALME-3M melanoma 39.9% | MDA-MB-231 breast 56.1% | RXF 393 renal 32.9% | SF-268 CNS 25.3% | SF-295 CNS 26.4% | M14 melanoma 60.3%

CCN1CCN(c2cc(C)nc(N(CCCNc3ccnc4cc(Cl)ccc34)Cc3ccc4c(c3)OCO4)n2)CC1
inactive: DU-145 prostate 20.1%
active: K-562 leukemia -30.4% | MALME-3M melanoma -82.2% | MDA-MB-231 breast -29.5% | RXF 393 renal -59% | SF-268 CNS -0.704% | SF-295 CNS -70% | SF-539 CNS -88.6% | M14 melanoma -82.2%

Cc1nn(-c2nc3ccccc3[nH]2)c2c1C(c1ccc(O)cc1)CC(=O)N2 (stereo not given)
inactive: DU-145 prostate 99.5% | K-562 leukemia 97.8% | MALME-3M melanoma 100% | MDA-MB-231 breast 71.9% | SF-268 CNS 74% | SF-539 CNS 95.4% | M14 melanoma 72%
active: SF-295 CNS -16.2%

CN1CCN(c2nc(NCCNc3ccnc4cc(Cl)ccc34)c3ccccc3n2)CC1
inactive: DU-145 prostate 34.6% | SF-268 CNS 32.6%
active: K-562 leukemia -14.1% | MALME-3M melanoma -57.4% | MDA-MB-231 breast -10.8% | RXF 393 renal -35.8% | SF-295 CNS -38.7% | SF-539 CNS -78.4% | M14 melanoma -63.3%

CN1CCN(Cc2ccc(NC(=O)c3[nH]ncc3Nc3ncnc4sc5c(c34)CCCC5)cc2)CC1
active: DU-145 prostate -86.7% | K-562 leukemia -60.6% | MALME-3M melanoma -75.4% | MDA-MB-231 breast -57.8% | RXF 393 renal -92.9% | SF-268 CNS -44.3% | SF-295 CNS -87.9% | SF-539 CNS -100% | M14 melanoma -95.2%

COC(=O)C1=C(C(=O)OC)C23C=C(C)C1C2=C(C)C1(CC1)[C@@](C)(O)C3=O (stereo not given in full)
inactive: K-562 leukemia 81%
active: DU-145 prostate 2.57% | MALME-3M melanoma -44.4% | MDA-MB-231 breast 9.08% | RXF 393 renal -64.4% | SF-268 CNS 7.19% | SF-295 CNS -4% | SF-539 CNS -39.6% | M14 melanoma -43.1%

c1ccc2c(c1)CCN(NCCN1CCCC1)C2
inactive: DU-145 prostate 110% | K-562 leukemia 92.2% | MALME-3M melanoma 101% | MDA-MB-231 breast 87% | RXF 393 renal 99.9% | SF-268 CNS 96.6% | SF-295 CNS 98% | SF-539 CNS 97.7% | M14 melanoma 93%

COC(=O)[C@]12CC[C@@H](C)[C@H](C)[C@@H]1C1=CC[C@@H]3[C@@]4(C)C(C#N)=CC(C)=C4CC[C@@]3(C)[C@]1(C)CC2
inactive: DU-145 prostate 99.3% | K-562 leukemia 84.5% | MALME-3M melanoma 87.5% | MDA-MB-231 breast 85.4% | SF-268 CNS 85.3% | SF-295 CNS 85.4% | SF-539 CNS 91.8% | M14 melanoma 77.2%

Cc1ccc(NC(=O)NC(=O)CSc2nc3ccccc3nc2C)cc1
inactive: DU-145 prostate 85% | K-562 leukemia 44.8% | MALME-3M melanoma 71.1% | MDA-MB-231 breast 73.1% | RXF 393 renal 90.4% | SF-268 CNS 86.5% | SF-295 CNS 43.7% | SF-539 CNS 65.5% | M14 melanoma 74.9%

Cc1cc(N(CCNc2ccnc3cc(Cl)ccc23)Cc2ccc3c(c2)OCO3)nc(N2CCCC2)n1
inactive: DU-145 prostate 29.7% | SF-268 CNS 22.8%
active: K-562 leukemia -33.2% | MALME-3M melanoma -72.8% | MDA-MB-231 breast -8.4% | RXF 393 renal -70.7% | SF-295 CNS -65.3% | SF-539 CNS -93.3% | M14 melanoma -78.2%

CCN1CCN(c2nc(C)cc(N(CCCNc3ccnc4cc(Cl)ccc34)Cc3ccc4c(c3)OCO4)n2)CC1
active: K-562 leukemia -10.5% | MALME-3M melanoma -81.9% | MDA-MB-231 breast -32.8% | RXF 393 renal -73.4% | SF-268 CNS -6.06% | SF-295 CNS -76.1% | SF-539 CNS -86.1% | M14 melanoma -87.9%
inactive: DU-145 prostate 25%

O=c1[nH]c(N2CCOCC2)nc2scc(-c3ccccc3)c12
inactive: DU-145 prostate 107% | K-562 leukemia 101% | MALME-3M melanoma 88.8% | MDA-MB-231 breast 108% | RXF 393 renal 97.5% | SF-268 CNS 89.4% | SF-295 CNS 96.5% | SF-539 CNS 94.3% | M14 melanoma 98.9%

CC(C)=CCc1cc2c(cc1O)C1=C(C(=O)C3=C(C1=O)S(=O)(=O)CCN3)C(C=C(C)C)O2 (stereo not given)
active: DU-145 prostate -97.1% | K-562 leukemia 0.919% | MALME-3M melanoma -96.1% | MDA-MB-231 breast 1.47% | RXF 393 renal -76.2% | SF-268 CNS -0.0427% | SF-295 CNS -65.9% | SF-539 CNS -100% | M14 melanoma -89.1%

[2H]C1([2H])[C@H](C)O[C@H](C)C([2H])([2H])N1c1ccc(NC(=O)c2cccc(-c3ccc(OC(F)(F)F)cc3)c2C)cn1
inactive: DU-145 prostate 80.1% | K-562 leukemia 38.2% | MALME-3M melanoma 68.2% | MDA-MB-231 breast 74.9% | RXF 393 renal 90% | SF-268 CNS 71.6% | SF-295 CNS 73.3% | SF-539 CNS 81.6% | M14 melanoma 77%

Cc1cc2c(-c3nc4ccccn4c3NC3CCCCC3)c(O)c(O)cc2c(O)c1-c1c(C)cc2c(-c3nc4ccccn4c3NC3CCCCC3)c(O)c(O)cc2c1O
inactive: DU-145 prostate 32.3% | K-562 leukemia 10.2% | MALME-3M melanoma 42.5% | MDA-MB-231 breast 26.5% | RXF 393 renal 39% | SF-268 CNS 38.2% | SF-295 CNS 16.6% | SF-539 CNS 16.9% | M14 melanoma 16.5%

CC(C)OP(=O)(CCC(=O)c1c[nH]c2ccccc12)OC(C)C
inactive: DU-145 prostate 116% | K-562 leukemia 95.6% | MALME-3M melanoma 97.2% | MDA-MB-231 breast 106% | RXF 393 renal 114% | SF-268 CNS 101% | SF-295 CNS 104% | SF-539 CNS 97.4% | M14 melanoma 98.4%

CN(N)c1nc2sc3c(c2c(=O)[nH]1)CCCC3
inactive: DU-145 prostate 101% | K-562 leukemia 109% | MALME-3M melanoma 88.7% | MDA-MB-231 breast 102% | RXF 393 renal 108% | SF-268 CNS 95.9% | SF-295 CNS 93% | SF-539 CNS 98.7% | M14 melanoma 98.7%
